Assays:
[1] = target: High affinity nerve growth factor receptor (Homo sapiens) (UniProt P04629); conditions: at 1 µM;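 note: each value is the mean percent inhibition of TRKA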
[2] = target: BDNF/NT-3 growth factors receptor (Homo sapiens) (UniProt Q16620); conditions: at 0.1 µM
[3] = target: BDNF/NT-3 growth factors receptor (Homo sapiens) (UniProt Q16620); conditions: at 1 µM
[4] = target: NT-3 growth factor receptor (Homo sapiens) (UniProt Q16288); conditions: at 0.1 µM
[5] = target: NT-3 growth factor receptor (Homo sapiens) (UniProt Q16288); conditions: at 1 µM
[6] = target: T1, Tyrosine-protein kinase TXK (Homo sapiens) (UniProt P42681); conditions: at 0.1 µM
T1 sequence (whole entry): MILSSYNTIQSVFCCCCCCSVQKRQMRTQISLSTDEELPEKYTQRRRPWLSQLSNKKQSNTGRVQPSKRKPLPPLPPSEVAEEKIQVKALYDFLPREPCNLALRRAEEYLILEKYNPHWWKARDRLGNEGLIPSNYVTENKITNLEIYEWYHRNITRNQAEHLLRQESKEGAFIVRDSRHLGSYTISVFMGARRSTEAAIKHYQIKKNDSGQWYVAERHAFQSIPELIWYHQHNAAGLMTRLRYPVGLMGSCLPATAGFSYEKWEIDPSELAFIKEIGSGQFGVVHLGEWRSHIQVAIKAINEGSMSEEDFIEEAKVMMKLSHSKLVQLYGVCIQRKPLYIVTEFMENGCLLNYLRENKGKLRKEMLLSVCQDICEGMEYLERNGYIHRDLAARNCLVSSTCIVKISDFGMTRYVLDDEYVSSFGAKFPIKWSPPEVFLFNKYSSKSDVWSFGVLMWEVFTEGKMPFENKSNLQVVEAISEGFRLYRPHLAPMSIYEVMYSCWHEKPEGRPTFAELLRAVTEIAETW

[7] = target: T1, Tyrosine-protein kinase TXK (Homo sapiens); conditions: at 1 µM
[8] = target: Non-receptor tyrosine-protein kinase TYK2 (Homo sapiens) (UniProt P29597); conditions: at 0.1 µM;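 note: each value is a mean of the inhibition readings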
Chain of Non-receptor tyrosine-protein kinase TYK2 (Homo sapiens) (P29597 whole entry): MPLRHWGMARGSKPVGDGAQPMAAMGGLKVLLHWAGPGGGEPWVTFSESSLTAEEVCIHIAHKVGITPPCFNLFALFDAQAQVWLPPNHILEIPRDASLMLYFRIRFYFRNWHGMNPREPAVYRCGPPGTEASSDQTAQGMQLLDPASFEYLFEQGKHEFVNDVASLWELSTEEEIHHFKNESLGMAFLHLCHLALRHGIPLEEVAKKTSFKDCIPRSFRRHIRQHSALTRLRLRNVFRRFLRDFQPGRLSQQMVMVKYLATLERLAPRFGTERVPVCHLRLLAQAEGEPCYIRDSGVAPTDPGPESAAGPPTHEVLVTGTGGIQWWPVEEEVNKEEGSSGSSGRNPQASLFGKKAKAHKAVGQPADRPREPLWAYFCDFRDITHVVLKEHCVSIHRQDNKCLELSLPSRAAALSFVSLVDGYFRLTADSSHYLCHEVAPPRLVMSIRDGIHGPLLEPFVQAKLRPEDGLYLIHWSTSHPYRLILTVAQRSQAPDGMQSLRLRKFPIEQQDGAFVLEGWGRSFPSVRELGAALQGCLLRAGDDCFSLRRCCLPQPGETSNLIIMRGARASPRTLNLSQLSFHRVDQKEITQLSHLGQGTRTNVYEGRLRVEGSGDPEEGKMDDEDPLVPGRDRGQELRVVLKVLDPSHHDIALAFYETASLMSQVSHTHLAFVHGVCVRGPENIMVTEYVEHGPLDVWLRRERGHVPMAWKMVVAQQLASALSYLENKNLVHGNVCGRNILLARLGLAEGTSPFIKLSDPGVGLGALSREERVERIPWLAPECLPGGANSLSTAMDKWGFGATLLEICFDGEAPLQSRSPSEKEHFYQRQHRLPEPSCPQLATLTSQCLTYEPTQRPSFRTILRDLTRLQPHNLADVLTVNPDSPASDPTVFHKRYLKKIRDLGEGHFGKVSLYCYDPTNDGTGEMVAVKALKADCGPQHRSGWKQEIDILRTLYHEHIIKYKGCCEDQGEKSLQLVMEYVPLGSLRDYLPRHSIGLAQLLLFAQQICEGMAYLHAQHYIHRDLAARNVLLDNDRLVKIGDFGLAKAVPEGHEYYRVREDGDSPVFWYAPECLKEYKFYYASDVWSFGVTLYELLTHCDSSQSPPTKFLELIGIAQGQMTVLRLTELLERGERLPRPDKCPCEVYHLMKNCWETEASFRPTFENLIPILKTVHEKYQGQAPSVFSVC

[9] = target: T2, Dual specificity protein kinase TTK (Homo sapiens) (UniProt P33981); conditions: at 1 µM;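 note: reported figures are mean TTK inhibition at 1 µM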
T2 sequence (whole entry): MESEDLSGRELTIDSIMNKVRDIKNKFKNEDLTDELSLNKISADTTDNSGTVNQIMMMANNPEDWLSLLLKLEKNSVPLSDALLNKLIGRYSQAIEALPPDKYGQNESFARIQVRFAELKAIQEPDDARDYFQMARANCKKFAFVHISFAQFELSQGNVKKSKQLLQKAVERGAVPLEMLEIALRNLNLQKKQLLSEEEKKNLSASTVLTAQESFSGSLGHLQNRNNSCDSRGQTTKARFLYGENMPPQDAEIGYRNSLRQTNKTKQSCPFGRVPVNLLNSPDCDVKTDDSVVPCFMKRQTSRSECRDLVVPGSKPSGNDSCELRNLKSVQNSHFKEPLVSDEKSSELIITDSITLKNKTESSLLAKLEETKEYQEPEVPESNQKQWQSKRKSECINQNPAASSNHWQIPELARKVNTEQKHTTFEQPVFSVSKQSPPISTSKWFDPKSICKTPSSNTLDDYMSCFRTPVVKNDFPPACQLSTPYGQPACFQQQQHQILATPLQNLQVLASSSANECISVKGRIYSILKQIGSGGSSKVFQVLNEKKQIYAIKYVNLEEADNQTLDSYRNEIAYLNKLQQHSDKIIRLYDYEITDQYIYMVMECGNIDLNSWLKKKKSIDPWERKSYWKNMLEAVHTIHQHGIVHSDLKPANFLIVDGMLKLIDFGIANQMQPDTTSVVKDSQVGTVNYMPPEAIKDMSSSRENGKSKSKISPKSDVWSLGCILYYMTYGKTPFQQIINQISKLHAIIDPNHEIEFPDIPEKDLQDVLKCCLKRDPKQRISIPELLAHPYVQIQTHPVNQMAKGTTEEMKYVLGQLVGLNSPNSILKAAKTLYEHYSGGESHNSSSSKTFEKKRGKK

[10] = target: T3, Aurora kinase A (Homo sapiens) (UniProt O14965); conditions: at 0.1 µM
T3 sequence (whole entry): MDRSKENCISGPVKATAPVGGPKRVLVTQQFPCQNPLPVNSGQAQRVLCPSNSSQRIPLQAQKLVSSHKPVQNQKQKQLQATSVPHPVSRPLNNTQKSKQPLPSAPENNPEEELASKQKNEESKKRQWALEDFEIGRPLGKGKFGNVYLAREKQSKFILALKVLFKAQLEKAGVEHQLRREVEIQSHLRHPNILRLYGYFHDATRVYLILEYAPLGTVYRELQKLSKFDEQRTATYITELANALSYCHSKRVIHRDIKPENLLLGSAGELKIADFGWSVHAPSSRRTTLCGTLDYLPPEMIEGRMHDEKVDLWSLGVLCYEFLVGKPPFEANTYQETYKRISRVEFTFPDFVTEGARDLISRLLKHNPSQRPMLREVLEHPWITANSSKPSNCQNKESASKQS

[11] = target: T3, Aurora kinase A (Homo sapiens); conditions: at 1 µM
[12] = target: Aurora kinase B (Homo sapiens) (UniProt Q96GD4); conditions: at 0.1 µM
Chain of Aurora kinase B (Homo sapiens) (Q96GD4 whole entry): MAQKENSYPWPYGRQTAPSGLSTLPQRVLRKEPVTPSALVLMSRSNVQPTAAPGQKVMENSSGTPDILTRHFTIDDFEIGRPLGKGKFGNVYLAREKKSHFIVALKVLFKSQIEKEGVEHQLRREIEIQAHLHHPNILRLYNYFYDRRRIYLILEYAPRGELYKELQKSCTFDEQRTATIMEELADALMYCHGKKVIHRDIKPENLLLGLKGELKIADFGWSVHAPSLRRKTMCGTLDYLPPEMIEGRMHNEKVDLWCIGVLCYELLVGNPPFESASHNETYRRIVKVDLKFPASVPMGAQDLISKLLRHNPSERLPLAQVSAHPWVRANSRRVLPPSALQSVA

[13] = target: Aurora kinase B (Homo sapiens) (UniProt Q96GD4); conditions: at 1 µM
[14] = target: T4, Aurora kinase C (Homo sapiens) (UniProt Q9UQB9); conditions: at 0.1 µM
T4 sequence (whole entry): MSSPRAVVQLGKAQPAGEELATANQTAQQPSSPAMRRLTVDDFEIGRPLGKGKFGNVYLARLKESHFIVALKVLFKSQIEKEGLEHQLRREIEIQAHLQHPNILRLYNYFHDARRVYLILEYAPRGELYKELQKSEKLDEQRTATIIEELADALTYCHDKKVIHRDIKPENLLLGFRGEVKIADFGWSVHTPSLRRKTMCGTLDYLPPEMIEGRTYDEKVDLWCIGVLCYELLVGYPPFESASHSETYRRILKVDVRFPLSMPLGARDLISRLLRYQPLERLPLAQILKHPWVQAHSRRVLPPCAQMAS

[15] = target: T4, Aurora kinase C (Homo sapiens); conditions: at 1 µM
[16] = target: Serine/threonine-protein kinase 10 (Homo sapiens) (UniProt O94804); conditions: at 0.1 µM
[17] = target: Serine/threonine-protein kinase 10 (Homo sapiens) (UniProt O94804); conditions: at 1 µM
[18] = target: T5, Mitogen-activated protein kinase kinase kinase kinase 2 (Homo sapiens) (UniProt Q12851); conditions: at 0.1 µM
T5 sequence (whole entry): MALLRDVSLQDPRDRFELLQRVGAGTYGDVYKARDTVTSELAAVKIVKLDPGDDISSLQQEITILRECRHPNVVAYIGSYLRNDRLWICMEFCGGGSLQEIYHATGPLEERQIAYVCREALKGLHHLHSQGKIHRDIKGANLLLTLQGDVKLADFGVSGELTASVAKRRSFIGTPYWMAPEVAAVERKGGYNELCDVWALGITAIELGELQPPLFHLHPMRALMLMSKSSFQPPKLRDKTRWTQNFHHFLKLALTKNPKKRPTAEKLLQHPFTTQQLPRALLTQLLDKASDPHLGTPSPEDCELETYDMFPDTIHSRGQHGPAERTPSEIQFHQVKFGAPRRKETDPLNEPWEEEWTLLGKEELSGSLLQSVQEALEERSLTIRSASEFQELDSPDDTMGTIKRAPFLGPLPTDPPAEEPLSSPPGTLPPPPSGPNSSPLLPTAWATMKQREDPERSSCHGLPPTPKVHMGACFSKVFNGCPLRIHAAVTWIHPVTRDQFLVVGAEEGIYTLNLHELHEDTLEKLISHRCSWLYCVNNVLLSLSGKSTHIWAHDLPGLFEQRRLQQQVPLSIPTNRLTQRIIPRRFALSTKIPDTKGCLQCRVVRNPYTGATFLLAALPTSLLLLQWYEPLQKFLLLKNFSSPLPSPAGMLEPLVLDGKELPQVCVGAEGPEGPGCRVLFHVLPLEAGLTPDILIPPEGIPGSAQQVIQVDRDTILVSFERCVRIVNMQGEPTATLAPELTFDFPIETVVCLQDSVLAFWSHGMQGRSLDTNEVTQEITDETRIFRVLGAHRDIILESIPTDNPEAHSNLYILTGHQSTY

[19] = target: T5, Mitogen-activated protein kinase kinase kinase kinase 2 (Homo sapiens); conditions: at 1 µM
[20] = target: Mitogen-activated protein kinase kinase kinase kinase 4 (Homo sapiens) (UniProt O95819); conditions: at 0.1 µM
Chain of Mitogen-activated protein kinase kinase kinase kinase 4 (Homo sapiens) (O95819 2-1239 limits assumed): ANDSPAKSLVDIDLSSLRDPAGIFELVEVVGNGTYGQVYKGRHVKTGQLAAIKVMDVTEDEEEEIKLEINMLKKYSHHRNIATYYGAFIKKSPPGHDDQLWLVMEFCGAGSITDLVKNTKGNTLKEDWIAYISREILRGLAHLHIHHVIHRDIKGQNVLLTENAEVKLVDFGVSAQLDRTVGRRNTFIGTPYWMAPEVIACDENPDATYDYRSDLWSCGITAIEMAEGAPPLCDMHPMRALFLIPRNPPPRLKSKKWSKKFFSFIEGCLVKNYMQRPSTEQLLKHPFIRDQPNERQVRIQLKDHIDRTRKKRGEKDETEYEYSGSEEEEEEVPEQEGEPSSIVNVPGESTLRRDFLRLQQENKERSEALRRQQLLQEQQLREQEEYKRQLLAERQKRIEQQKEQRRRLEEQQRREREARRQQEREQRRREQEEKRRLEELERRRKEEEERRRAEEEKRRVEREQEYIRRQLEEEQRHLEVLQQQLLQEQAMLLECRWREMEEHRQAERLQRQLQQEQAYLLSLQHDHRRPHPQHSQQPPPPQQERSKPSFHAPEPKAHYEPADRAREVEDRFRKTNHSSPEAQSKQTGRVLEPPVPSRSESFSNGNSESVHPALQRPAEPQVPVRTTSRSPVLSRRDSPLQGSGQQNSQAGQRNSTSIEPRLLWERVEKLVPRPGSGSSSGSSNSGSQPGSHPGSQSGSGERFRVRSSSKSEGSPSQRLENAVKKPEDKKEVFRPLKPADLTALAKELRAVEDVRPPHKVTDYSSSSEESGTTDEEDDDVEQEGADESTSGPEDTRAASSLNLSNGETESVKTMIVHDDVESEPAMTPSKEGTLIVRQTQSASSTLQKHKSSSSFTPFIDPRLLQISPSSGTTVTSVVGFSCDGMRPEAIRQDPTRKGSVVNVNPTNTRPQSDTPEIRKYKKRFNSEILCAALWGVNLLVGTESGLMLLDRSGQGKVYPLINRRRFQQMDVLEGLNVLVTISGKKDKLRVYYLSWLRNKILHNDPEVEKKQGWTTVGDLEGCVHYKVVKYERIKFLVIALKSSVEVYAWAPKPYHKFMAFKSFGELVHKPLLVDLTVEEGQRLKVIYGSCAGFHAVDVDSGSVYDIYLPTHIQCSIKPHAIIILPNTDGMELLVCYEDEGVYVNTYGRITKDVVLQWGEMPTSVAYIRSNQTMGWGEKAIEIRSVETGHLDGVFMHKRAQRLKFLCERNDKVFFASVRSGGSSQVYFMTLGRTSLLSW

Chain of High affinity nerve growth factor receptor (Homo sapiens) (P04629 33-796 limits assumed): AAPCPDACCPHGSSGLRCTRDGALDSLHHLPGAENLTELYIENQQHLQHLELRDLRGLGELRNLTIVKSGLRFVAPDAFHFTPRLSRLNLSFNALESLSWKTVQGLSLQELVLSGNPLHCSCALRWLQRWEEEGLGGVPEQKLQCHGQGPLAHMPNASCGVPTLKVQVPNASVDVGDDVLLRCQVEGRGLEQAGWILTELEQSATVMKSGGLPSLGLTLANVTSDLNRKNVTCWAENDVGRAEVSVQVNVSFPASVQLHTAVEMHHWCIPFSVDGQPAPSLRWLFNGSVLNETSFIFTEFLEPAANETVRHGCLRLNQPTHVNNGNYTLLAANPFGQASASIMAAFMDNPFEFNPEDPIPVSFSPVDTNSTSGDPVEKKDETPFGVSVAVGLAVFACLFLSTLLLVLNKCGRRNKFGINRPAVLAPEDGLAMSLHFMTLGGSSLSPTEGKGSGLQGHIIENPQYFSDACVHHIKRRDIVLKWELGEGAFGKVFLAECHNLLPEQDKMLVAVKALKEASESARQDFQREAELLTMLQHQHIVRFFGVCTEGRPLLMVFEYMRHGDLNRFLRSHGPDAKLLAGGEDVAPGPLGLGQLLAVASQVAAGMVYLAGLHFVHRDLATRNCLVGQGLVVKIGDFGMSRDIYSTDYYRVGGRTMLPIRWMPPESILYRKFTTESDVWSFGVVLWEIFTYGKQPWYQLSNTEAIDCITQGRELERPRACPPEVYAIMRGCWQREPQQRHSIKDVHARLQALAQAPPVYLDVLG
Chain of NT-3 growth factor receptor (Homo sapiens) (Q16288 32-839 limits assumed): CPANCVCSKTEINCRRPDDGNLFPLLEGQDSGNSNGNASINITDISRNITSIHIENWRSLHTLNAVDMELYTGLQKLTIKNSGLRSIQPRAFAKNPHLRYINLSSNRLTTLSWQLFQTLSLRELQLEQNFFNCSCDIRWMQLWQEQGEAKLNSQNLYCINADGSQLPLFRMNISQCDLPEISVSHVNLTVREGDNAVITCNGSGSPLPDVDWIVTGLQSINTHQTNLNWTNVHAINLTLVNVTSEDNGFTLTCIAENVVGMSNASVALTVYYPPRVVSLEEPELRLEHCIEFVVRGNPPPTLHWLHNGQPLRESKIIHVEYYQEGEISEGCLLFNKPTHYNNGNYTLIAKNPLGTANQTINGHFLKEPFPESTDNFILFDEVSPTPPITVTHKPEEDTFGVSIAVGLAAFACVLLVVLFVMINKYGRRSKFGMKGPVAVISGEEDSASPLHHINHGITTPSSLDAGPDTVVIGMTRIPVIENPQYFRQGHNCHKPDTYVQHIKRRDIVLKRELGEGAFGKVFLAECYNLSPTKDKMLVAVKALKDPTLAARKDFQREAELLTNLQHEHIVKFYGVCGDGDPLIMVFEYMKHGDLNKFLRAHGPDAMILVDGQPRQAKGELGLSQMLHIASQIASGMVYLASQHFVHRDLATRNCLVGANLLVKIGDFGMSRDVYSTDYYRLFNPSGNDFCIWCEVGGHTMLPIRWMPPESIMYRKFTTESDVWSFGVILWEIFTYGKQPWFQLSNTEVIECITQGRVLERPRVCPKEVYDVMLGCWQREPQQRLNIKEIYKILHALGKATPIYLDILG

| SMILES | inhibition [1] [%] | inhibition [2] [%] | inhibition [3] [%] | inhibition [4] [%] | inhibition [5] [%] | inhibition [6] [%] | inhibition [7] [%] | inhibition [8] [%] | inhibition [9] [%] | inhibition [10] [%] | inhibition [11] [%] | inhibition [12] [%] | inhibition [13] [%] | inhibition [14] [%] | inhibition [15] [%] | inhibition [16] [%] | inhibition [17] [%] | inhibition [18] [%] | inhibition [19] [%] | inhibition [20] [%] |
| --- | --- | --- | --- | --- | --- | --- | --- | --- | --- | --- | --- | --- | --- | --- | --- | --- | --- | --- | --- | --- |
| COc1cc2ncn(-c3cc(OCc4cccs4)c(C(N)=O)s3)c2cc1OC | 8.7 | 3.23 | 16.9 | 6.48 | 27.2 | 0.76 | 5.11 | -2.34 | 7.37 | -6.64 | 13.4 | 2.98 | 20 | -0.54 | 10.1 | 75.9 | 93.5 | 10.8 | 36 | 18.7 |
| COC(=O)Nc1nc2ccc(Sc3ccc(NC(=O)Nc4cc(C(F)(F)F)ccc4F)cc3)cc2[nH]1 | 83 | 15.1 | 71.8 | 15.5 | 69.5 | 3.58 | 4.98 | -0.72 | 8.33 | 1.16 | 7.64 | 0.96 | 8.08 | 1.09 | 6.4 | 18.9 | 72.7 | 7.11 | 27.5 | 5 |
| COc1cc(N2CCN(C(C)C)CC2)ccc1Nc1nc(Nc2ccc(F)cc2C(=O)NC[C@@H](O)CO)c2cc[nH]c2n1 | 1.99 | 3.32 | 5.92 | 3.35 | 4.57 | -1.48 | -0.56 | -4.74 | 82 | -1.18 | -2.23 | -2.39 | 3.15 | -2.54 | -7.09 | 6.3 | 9.7 | 1.34 | 1.33 | 4.24 |
| O=C1Nc2ccccc2/C1=C/Nc1ccc(-n2cncn2)cc1 | 44.2 | 11.7 | 56.5 | 12.5 | 58.4 | 3.04 | 5.07 | -4.51 | 47.9 | 4.13 | 36.3 | 6.72 | 27.7 | 3.93 | 44.8 | 4.16 | 12.6 | 2.9 | 12.6 | 18.5 |
| CS(=O)(=O)CCNCc1ccc(-c2ccc3ncnc(Nc4ccc(OCc5ccccc5)c(Br)c4)c3c2)o1 | 0.51 | 3 | 4.04 | 2 | 1.45 | -5.68 | 2.31 | -5.11 | 10.2 | -1.23 | -1.79 | -1.52 | 3.89 | -3.26 | 1.56 | 8.55 | 16.4 | 0.72 | 0.4 | 3.17 |
| COc1cc(Nc2ncc(-c3ccccc3)o2)cc(OC)c1OC | 23.1 | 2.41 | 28.3 | 2.64 | 25.2 | 1.07 | 16.2 | -2.24 | -1.01 | 15.7 | 75.5 | 10.1 | 50 | 8.67 | 71.8 | 1.37 | 11.1 | 2.15 | 11.5 | 2.13 |
| Clc1ccc(CNc2nccc(-c3cnn4ncccc34)n2)cc1 | 1.03 | 0.46 | 1.45 | 0.37 | 2.98 | 2.07 | 6.82 | -1.15 | 10.5 | 0.34 | 10.8 | -0.06 | 8.64 | 2.6 | 4.42 | 2.66 | 6.27 | 2.75 | 9.93 | 3.91 |
| COc1ccc2cc(-c3c(-c4ccncc4)nc(-c4ccc([S+](C)[O-])cc4C)n3C)ccc2c1 (stereo not given) | -0.68 | -0.26 | -0.8 | -0.79 | 1.56 | 0.29 | 1.25 | -1.86 | 1.61 | -0.61 | 4.24 | 2.96 | 6.06 | -0.11 | 2.95 | 52.4 | 97.3 | -0.16 | 0.1 | 1.21 |
| O=C(Nc1n[nH]c2nc(-c3ccc(O)cc3)c(Br)cc12)C1CC1 | 12.3 | 5.55 | 14.5 | 5.79 | 16.4 | 4.99 | 9.15 | -1.54 | 15.3 | 5.34 | 37.7 | 4.29 | 12.7 | 2.12 | 8.73 | 16.2 | 61.3 | 7 | 34.4 | 32.2 |
| O=C(Nc1n[nH]c2cc(-c3cc(F)ccc3F)ccc12)C1CC1 | 8.4 | 3.77 | 8.07 | 3.77 | 14 | 2.25 | 0.99 | -1 | 9.7 | 2.63 | 18.1 | 2.4 | 6.93 | 0.12 | 8.07 | 4.84 | 13.1 | 0.39 | 5.06 | 16.4 |
| O=C(Nc1ccc(Oc2ccc3[nH]c(NC(=O)c4ccccc4)nc3c2)cc1)Nc1cc(C(F)(F)F)ccc1F | 52.2 | 5.11 | 35.1 | 8.01 | 41 | 3.06 | 6.27 | -4.63 | 19.2 | 1.31 | 12.4 | 0.59 | 13.9 | 3.42 | 40.8 | 12.8 | 50.2 | 1.6 | 19 | 3.95 |
| NC(=O)Cc1ccccc1Oc1nccc(-c2c(-c3ccc(F)cc3)ncn2C2CCNCC2)n1 | 1.31 | 0.02 | 0.58 | 0.22 | 0.96 | 3.01 | 4.27 | -1.14 | 7.71 | 1.9 | 0.49 | 2.8 | 1.02 | -0.43 | 8.16 | 3.78 | 5.45 | 0.65 | 3.36 | 5.19 |
| COc1ccc2cc(-c3c(-c4ccncc4)nc(-c4ccc(S(C)(=O)=O)cc4C)n3C)ccc2c1 | 0.55 | 2.95 | 3.12 | 2.38 | 4.11 | 3.55 | 5.35 | -5.17 | 8.65 | 2.7 | 17.6 | 4.05 | 16.2 | 1.31 | 12.7 | 43.9 | 95.3 | 0.86 | 0.3 | 4.65 |

Source: ChEMBL document CHEMBL1961873, “Compounds: GSK PKIS; Assays: Nanosyn kinase panel” (2012)
